Measured values as given in PubChem BioAssay AID1159580 (chemical genetic matrix, 2015).
“And” between values parts separate entries of the source, which are not always exact repeats. Identical values can stand only once. Among all 5,500 compounds or so, about 2,000 (36%) were called active. About 18% were inconclusive and are not listed. Cut-off read from the data, not from the text of the source: active = normalized growth mostly below about 0.91 (no sharp cut-off); inconclusive = no clear call, values can overlap the other calls; inactive = mostly above about 0.92. This is one part of the list.

Assay: chemical genetic growth profiling, strain panel (AID 1159580);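 note: tested at 20 µM; growth read once vehicle control cultures reached saturation at 30 °C; 1 = growth at the plate median or of vehicle wells; lower values mean less growth of the strain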
Conditions: S. cerevisiae deletion strains, growth OD

Measured: normalized growth

CC(C)OC(=O)C(C)(C)Oc1ccc(C(=O)c2ccc(Cl)cc2)cc1
active: locus YDR162C, strain NBP2, hits give low values 0.671 | locus YGR229C, strain SMI1, hits give low values 0.763
inactive: locus YAL013W, strain DEP1, hits give low values 1.01 | locus YAL021C, strain ccr4, hits give low values 1 | locus YAL026C, strain drs2, hits give low values 0.976 | locus YAL030W, strain snc1, hits give low values 0.971 | locus YAL040C, strain CLN3, hits give low values 1.08 | locus YBL061C, strain skt5, hits give low values 0.966 | locus YBR009C, strain hhf1, hits give low values 0.949 | locus YBR021W, strain FUR4, hits give low values 0.976 | locus YBR023C, strain chs3, hits give low values 0.97 | locus YBR171W, strain sec66, hits give low values 0.965 | locus YBR229C, strain ROT2, hits give low values 1 | locus YBR231C, strain swc5, hits give low values 0.969 | locus YBR279W, strain paf1, hits give low values 0.973 | locus YCL011C, strain gbp2, hits give low values 0.954 | locus YCL016C, strain dcc1, hits give low values 0.975 | locus YCL029C, strain bik1, hits give low values 1.01 | locus YCL061C, strain MRC1 (second series), hits give low values 0.982 | locus YCL061C, strain MRC1, hits give low values 0.981 | locus YCL069W, strain vba3, hits give low values 0.978 | locus YCR088W, strain abp1, hits give low values 0.977 | locus YDL005C, strain med2, hits give low values 0.961 | locus YDL035C, strain GPR1, hits give low values 0.942 | locus YDL040C, strain nat1, hits give low values 0.966 | locus YDL074C, strain BRE1, hits give low values 0.931 | locus YDL101C, strain DUN1, hits give low values 1.01 | locus YDL134C, strain PPH21, hits give low values 0.995 | locus YDL185W, strain tfp1, hits give low values 0.995 | locus YDL192W, strain arf1, hits give low values 0.987 | locus YDR001C, strain nth1, hits give low values 0.971 | locus YDR069C, strain doa4, hits give low values 0.975 | locus YDR101C, strain arx1, hits give low values 0.987 | locus YDR137W, strain rgp1, hits give low values 0.943 | locus YDR150W, strain NUM1, hits give low values 1.01 | locus YDR159W, strain sac3, hits give low values 0.982 | locus YDR195W, strain ref2 0.982 | locus YDR297W, strain sur2, hits give low values 0.976 | locus YDR318W, strain mcm21, hits give low values 0.969 | locus YDR334W, strain swr1, hits give low values 0.976 | locus YDR335W, strain msn5, hits give low values 0.977 | locus YDR363W, strain ESC2, hits give low values 0.969 | locus YDR388W, hits give low values 0.983 | locus YDR392W, strain spt3, hits give low values 0.923 | locus YDR502C, strain sam2, hits give low values 0.979 | locus YEL003W, strain gim4, hits give low values 0.979 | locus YEL037C, strain rad23, hits give low values 1.01 | locus YEL061C, strain CIN8 (second series), hits give low values 0.963 | locus YEL061C, strain CIN8, hits give low values 1.01 | locus YER002W, strain NOP16, hits give low values 1 | locus YER015W, strain faa2, hits give low values 0.967 | locus YER016W, strain bim1, hits give low values 0.978 | locus YER110C, hits give low values 0.998 | locus YER111C, strain swi4, hits give low values 0.961 | locus YER155C, strain BEM2 (second series), hits give low values 0.977 | locus YER155C, strain BEM2, hits give low values 1 | locus YER167W, strain BCK2, hits give low values 0.987 | locus YFR010W, strain ubp6, hits give low values 0.964 | locus YGL078C, strain dbp3, hits give low values 0.991 | locus YGL086W, strain mad1, hits give low values 0.979 | locus YGL167C, strain pmr1, hits give low values 0.957 | locus YGL173C, strain kem1, hits give low values 0.977 | locus YGL227W, strain vid30, hits give low values 0.967 | locus YGL240W, strain doc1, hits give low values 0.991 | locus YGL248W, strain PDE1, hits give low values 0.969 | locus YGL253W, strain hxk2, hits give low values 0.972 | locus YGR078C, strain PAC10, hits give low values 0.944 and 0.983 | locus YGR135W, strain pre9, hits give low values 0.987 | locus YGR252W, strain gcn5, hits give low values 0.995 | locus YHR013C, strain ard1, hits give low values 0.963 | locus YHR027C, strain rpn1, hits give low values 0.986 | locus YHR030C, strain SLT2, hits give low values 0.989 and 0.966 | locus YHR079C, strain IRE1 (second series), hits give low values 0.987 | locus YHR079C, strain IRE1, hits give low values 0.952 | locus YHR094C, strain hxt1, hits give low values 0.977 | locus YHR129C, strain ARP1, hits give low values 1 | locus YHR142W, strain chs7, hits give low values 0.966 | locus YHR200W, strain rpn10, hits give low values 0.995 | locus YIL066C, strain RNR3, hits give low values 0.971 | locus YIL073C, strain SPO22, hits give low values 0.741 | locus YIL125W, strain kgd1, hits give low values 0.991 | locus YIR030C, strain dcg1, hits give low values 0.983 | locus YJL092W, strain hpr5, hits give low values 0.975 | locus YJL095W, strain BCK1 (second series), hits give low values 0.981 | locus YJL095W, strain BCK1, hits give low values 0.971 and 0.954 | locus YJL115W, strain asf1, hits give low values 0.972 | locus YJL129C, strain trk1, hits give low values 0.893 | locus YJL134W, strain LCB3, hits give low values 1 | locus YJL154C, strain vps35, hits give low values 0.973 | locus YJL164C, strain tpk1, hits give low values 0.964 | locus YJL166W, strain qcr8, hits give low values 0.955 | locus YJL168C, strain set2, hits give low values 0.983 | locus YJL187C, strain SWE1 (second series), hits give low values 1 | locus YJL187C, strain SWE1, hits give low values 0.97 | locus YJR043C, strain POL32, hits give low values 1.01 | locus YJR066W, strain TOR1, hits give low values 0.873
